Target: Concanavalin-A (Canavalia ensiformis) (UniProt P02866)
Assay: ConA small-molecule binders, primary screen, artefact control for SMM control protein annotation, biochemical, small-molecule microarray, Alexa647 label, 635 nm (AID 1127);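 further: z combines 667 nm emission intensity with signal-to-noise across three replicate slides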
Details: ConA-A647 binding fluorescence, higher = more signal

Sequence of Concanavalin-A (Canavalia ensiformis) (P02866 whole entry, looked up): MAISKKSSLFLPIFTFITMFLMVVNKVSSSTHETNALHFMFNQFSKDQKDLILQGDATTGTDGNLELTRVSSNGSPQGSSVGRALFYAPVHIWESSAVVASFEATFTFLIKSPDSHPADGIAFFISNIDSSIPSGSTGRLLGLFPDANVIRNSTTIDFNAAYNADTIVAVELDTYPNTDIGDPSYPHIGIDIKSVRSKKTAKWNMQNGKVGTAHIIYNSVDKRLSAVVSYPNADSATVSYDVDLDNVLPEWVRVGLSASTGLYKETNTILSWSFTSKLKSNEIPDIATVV

SMILES	composite z-score
C=CCC(OC(C)=O)[C@@H]1[C@@H](N(Cc2cccc3ccccc23)C(=O)c2ccc(C)cc2)c2cc(OCCCO)ccc2N1C(=O)Cc1ccc2ccccc2c1 (stereo not given in full)	-0.0292
COC(=O)C1(CC(C)C)C=C2C(=C(C)C(=O)C2C)CN1 (stereo not given)	-0.667
COC(=O)[C@@]1(Cc2ccc(F)cc2)[C@H]2c3cc(C(=O)N4CCCC4)n(C[C@H](O)CO)c3C[C@H]2CN1C(=O)c1ccccc1	0.779
COC(=O)C(CC#Cc1ccc2c(c1)[C@]1(C(=O)N2)[C@H](C(=O)NC[C@H](O)c2ccccc2)[C@H]2C(=O)O[C@H](c3ccccc3)[C@H](c3ccccc3)N2[C@@H]1c1ccc(O)cc1)C(=O)OC	0.188
CC(C)c1ccc(NN2C(C(O)C3CCCCC3)C=CC3C(=O)N(c4ccccc4)C(=O)C32)cc1 (stereo not given)	1.14
CN(C)C(=O)[C@]1(CCS(=O)(=O)c2ccccc2)N=C(c2ccc(OCCCO)cc2)O[C@@H]1c1ccccc1CN=[N+]=[N-]	1.17
COc1ccc(C(=O)Nc2cccc(CN3C(=O)[C@]4(O[C@H](CC(=O)N(CCO)Cc5ccccc5)[C@@H]([Si](C)(C)c5ccc(OC)cc5)[C@@H]4C)c4ccccc43)c2)cc1	0.762
C=CCNC(=O)[C@@H]1[C@H]2C(=O)O[C@H](c3ccccc3)[C@H](c3ccccc3)N2[C@H](c2ccc(O)cc2)[C@@]12C(=O)N(C(=O)OCCOC)c1ccc(C#CCC(C(=O)OC)C(=O)OC)cc12	0.601
C=CCNC(=O)[C@H]1[C@@H]2C(=O)O[C@@H](c3ccccc3)[C@@H](c3ccccc3)N2[C@@H](c2ccc(OCCO)cc2)[C@]12C(=O)N(C(=O)OCCOC)c1ccc(C#CCNC(N)=O)cc12	1.11
COC(=O)[C@@]1(Cc2ccc(OC)cc2)[C@@H]2[C@@H](CC(=O)[C@H]2CC(=O)C(=O)N(C)C)CN1C(=O)c1ccccc1	1.13
CC(C)N1C(=O)[C@@]2(Cc3ccccc31)c1ccccc1C(=O)N(Cc1ccccc1C(F)(F)F)[C@H]2c1ccc(CO)cc1	1.1
COc1ccc(C#Cc2ccc3c(c2)[C@]2(C(=O)N3)[C@H](c3ccccc3OCCO)N3[C@H](c4ccccc4)[C@H](c4ccccc4)OC(=O)[C@H]3[C@@H]2C(=O)NC[C@H](O)c2ccccc2)cc1	1.07
O=C1O[C@H](c2ccccc2)[C@H](c2ccccc2)N2[C@H]1[C@@H](C(=O)O)[C@]1(C(=O)Nc3ccccc31)[C@H]2c1ccc(OCCO)cc1	0.864
Cc1ccc(S[C@]2(C(=O)NCCN3CCOCC3)CC(=O)N(C(C)C)[C@@H]2c2ccc(CO)cc2I)cc1	-0.452
COc1ccc([Si](C)(C)[C@H]2[C@H](CC(=O)N(CCO)Cc3ccccc3)O[C@@]3(C(=O)N(c4ccccc4)c4ccccc43)[C@@H]2C)cc1	1.06
CN1C(=O)C2C=CC(C(O)c3ccc(I)cc3)N(N(c3ccccc3)c3ccccc3)C2C1=O (stereo not given)	0.326
C=CCC(OC(C)=O)[C@@H]1[C@@H](N(Cc2ccc(-c3ccccc3)cc2)C(=O)Cc2ccc(OC)cc2)c2cc(OCCCO)ccc2N1C(=O)Cc1ccc(OC)cc1 (stereo not given in full)	-0.0563
Cc1ccc(S[C@]2(C(=O)NC(C)C)CC(=O)N(Cc3ccccc3)[C@@H]2c2ccc(CO)cc2)cc1	-1.06
C=CCNC(=O)[C@H]1[C@@H]2C(=O)O[C@@H](c3ccccc3)[C@@H](c3ccccc3)N2[C@@H](c2ccc(OCCO)cc2)[C@]12C(=O)N(C(=O)OCCOC)c1ccc(C#CCC(C(=O)OC)C(=O)OC)cc12	1.12
CCCCCN1CC=CC23O[C@@H]4/C=C\CCCOC(=O)C4[C@H]2C(=O)N(CCO)[C@@H]3C1=O (stereo not given in full)	0.433
CN1C2C=C(c3ccc(CO)cc3)C(C3C(=O)N(C(N)=O)C(=O)C32)C1C1CC1 (stereo not given)	0.688
Cc1ccc(S(=O)(=O)N2[C@@H](c3ccccc3)C(C(=O)O)=C[C@H]2C(C)(C)C)cc1	1.17
C=C(C(=O)CC[C@@H](OC(=O)c1ccccc1-c1ccccc1C(=O)O)c1ccc(CO)o1)C(C)C	0.278
COC(=O)[C@@]1(Cc2ccc(F)cc2)[C@@H]2C(=CC(=O)[C@H]2CC(=O)C(=O)N2CCCC2)CN1C(=O)c1ccccc1	0.455
COC(=O)C(CC#Cc1ccc2c(c1)[C@]1(C(=O)N2)[C@H](C(=O)N2CCCCCCC2)[C@H]2C(=O)O[C@H](c3ccccc3)[C@H](c3ccccc3)N2[C@@H]1c1ccc(OCCO)cc1)C(=O)OC	1.18
C=CC[C@H](OC(=O)Nc1ccc(SC)cc1)c1ccc(O)c(F)c1	-0.873
Cc1cccc([C@H]2C[C@H]3C(Br)=C[C@@]2(CO)C(=O)[C@]32CO2)c1	-0.0472
C=C(CCCC)C(=O)CC[C@H](OC(=O)c1ccccc1-c1ccccc1C(=O)O)c1cccc(OCCO)c1	-1.14

Tested on: not listed separately
Assay: anti-His antibody binders, primary screen, artefact control for SMM control protein annotation, biochemical, small-molecule microarray, 635 nm fluorescence (AID 1128);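 further: score merges feature fluorescence with signal-to-noise for each printed compound spot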
Details: anti-His Alexa647 antibody binding, higher = more signal

SMILES	composite z-score
CCOC(=O)C1=CC[C@@H](c2ccccc2)N(S(=O)(=O)c2ccc(C)cc2)[C@@H]1C#N	2.09
C=CCN1C(=O)[C@]2(O[C@H](CCO)[C@@H]([Si](C)(C)c3ccc(OC)cc3)[C@@H]2C)c2cc(N3C(=O)c4ccccc4Oc4ccccc43)ccc21	0.309
C=CCOC(=O)[C@H]1[C@@H]2C(=O)O[C@@H](c3ccccc3)[C@@H](c3ccccc3)N2[C@@H](c2ccc(OCCOC(=O)[C@H]3C[C@H]4C(=O)NCC(=O)N4[C@H]3c3ccc(O)cc3)cc2)[C@]12C(=O)Nc1ccccc12	1.46
C=CCOC(=O)[C@H]1[C@@H]2C(=O)O[C@@H](c3ccccc3)[C@@H](c3ccccc3)N2[C@@H](c2ccc(OCCOC(=O)[C@@H]3C[C@@H]4C(=O)N[C@@H](Cc5ccccc5)C(=O)N4[C@@H]3c3ccc(O)cc3)cc2)[C@]12C(=O)Nc1ccc(I)cc12	1.15
CC(C)[Si](C#Cc1ccccc1)(O[C@H](c1ccccc1)c1cn(Cc2ccccc2)nn1)C(C)C	0.409
O=C(NCCN1CCOCC1)[C@@H]1c2ccccc2C(=O)N(CC23CC4CC(CC(C4)C2)C3)[C@H]1c1ccc(CO)cc1	2.06
O=C1O[C@@H](c2ccccc2)[C@@H](c2ccccc2)N2[C@@H](c3ccccc3OCCO)[C@]3(C(=O)Nc4ccc(C#CC5(O)CCCCCC5)cc43)[C@@H](C(=O)N3CCCCCCC3)[C@H]12	2.72
CCOC(=O)C[C@H]1[C@H](OC(=O)c2ccc(-c3ccccc3)cc2)[C@@H](NC(=O)C2CCCCC2)c2cc(OCCCO)ccc2N1C(=O)Cc1ccc(OC)cc1	0.132
C=CCC(OC(C)=O)[C@@H]1[C@@H](N(Cc2cccc3ccccc23)C(=O)c2ccc(C)cc2)c2cc(OCCCO)ccc2N1C(=O)Cc1ccc2ccccc2c1 (stereo not given in full)	-0.2
COC(=O)C1(CC(C)C)C=C2C(=C(C)C(=O)C2C)CN1 (stereo not given)	2.95
COC(=O)[C@@]1(Cc2ccc(F)cc2)[C@H]2c3cc(C(=O)N4CCCC4)n(C[C@H](O)CO)c3C[C@H]2CN1C(=O)c1ccccc1	1.09
COC(=O)C(CC#Cc1ccc2c(c1)[C@]1(C(=O)N2)[C@H](C(=O)NC[C@H](O)c2ccccc2)[C@H]2C(=O)O[C@H](c3ccccc3)[C@H](c3ccccc3)N2[C@@H]1c1ccc(O)cc1)C(=O)OC	-0.716
CC(C)c1ccc(NN2C(C(O)C3CCCCC3)C=CC3C(=O)N(c4ccccc4)C(=O)C32)cc1 (stereo not given)	1.04
CN(C)C(=O)[C@]1(CCS(=O)(=O)c2ccccc2)N=C(c2ccc(OCCCO)cc2)O[C@@H]1c1ccccc1CN=[N+]=[N-]	2.64
COc1ccc(C(=O)Nc2cccc(CN3C(=O)[C@]4(O[C@H](CC(=O)N(CCO)Cc5ccccc5)[C@@H]([Si](C)(C)c5ccc(OC)cc5)[C@@H]4C)c4ccccc43)c2)cc1	0.699
C=CCNC(=O)[C@@H]1[C@H]2C(=O)O[C@H](c3ccccc3)[C@H](c3ccccc3)N2[C@H](c2ccc(O)cc2)[C@@]12C(=O)N(C(=O)OCCOC)c1ccc(C#CCC(C(=O)OC)C(=O)OC)cc12	1.06
C=CCNC(=O)[C@H]1[C@@H]2C(=O)O[C@@H](c3ccccc3)[C@@H](c3ccccc3)N2[C@@H](c2ccc(OCCO)cc2)[C@]12C(=O)N(C(=O)OCCOC)c1ccc(C#CCNC(N)=O)cc12	1.9
COC(=O)[C@@]1(Cc2ccc(OC)cc2)[C@@H]2[C@@H](CC(=O)[C@H]2CC(=O)C(=O)N(C)C)CN1C(=O)c1ccccc1	2.06
CC(C)N1C(=O)[C@@]2(Cc3ccccc31)c1ccccc1C(=O)N(Cc1ccccc1C(F)(F)F)[C@H]2c1ccc(CO)cc1	0.175
COc1ccc(C#Cc2ccc3c(c2)[C@]2(C(=O)N3)[C@H](c3ccccc3OCCO)N3[C@H](c4ccccc4)[C@H](c4ccccc4)OC(=O)[C@H]3[C@@H]2C(=O)NC[C@H](O)c2ccccc2)cc1	1.05
O=C1O[C@H](c2ccccc2)[C@H](c2ccccc2)N2[C@H]1[C@@H](C(=O)O)[C@]1(C(=O)Nc3ccccc31)[C@H]2c1ccc(OCCO)cc1	1.26
Cc1ccc(S[C@]2(C(=O)NCCN3CCOCC3)CC(=O)N(C(C)C)[C@@H]2c2ccc(CO)cc2I)cc1	-1.03
COc1ccc([Si](C)(C)[C@H]2[C@H](CC(=O)N(CCO)Cc3ccccc3)O[C@@]3(C(=O)N(c4ccccc4)c4ccccc43)[C@@H]2C)cc1	1.2
CN1C(=O)C2C=CC(C(O)c3ccc(I)cc3)N(N(c3ccccc3)c3ccccc3)C2C1=O (stereo not given)	-0.456
C=CCC(OC(C)=O)[C@@H]1[C@@H](N(Cc2ccc(-c3ccccc3)cc2)C(=O)Cc2ccc(OC)cc2)c2cc(OCCCO)ccc2N1C(=O)Cc1ccc(OC)cc1 (stereo not given in full)	0.271
Cc1ccc(S[C@]2(C(=O)NC(C)C)CC(=O)N(Cc3ccccc3)[C@@H]2c2ccc(CO)cc2)cc1	0.0893
C=CCNC(=O)[C@H]1[C@@H]2C(=O)O[C@@H](c3ccccc3)[C@@H](c3ccccc3)N2[C@@H](c2ccc(OCCO)cc2)[C@]12C(=O)N(C(=O)OCCOC)c1ccc(C#CCC(C(=O)OC)C(=O)OC)cc12	0.302
